Laboratory results from the supplement of paper PMC11417369.
Whole data set: some 25,000 sequences, median “ln(normalized median fluorescence intensity)” near 7.1, cut for the highest 2% near 10. Shown is part of a subset that was picked to be rich in the highest values.

test system: PfSIP2 AP2 domain 1 (GST-tagged); assay: gcPBM binding intensity (ln(normalized median fluorescence intensity)); higher = stronger DNA binding
Outline: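 The binding buffer was 1× PBS containing 1% milk, 0.2 mg/ml BSA, 0.5% salmon testes DNA and 0.03% Triton X-100. In it, GST-tagged P. falciparum DNA-binding domains expressed in E. coli were applied for 1 h to an Agilent 4 × 180k array of primer-extended double-stranded 36-bp intergenic genomic probes plus negative controls. Binding intensity, read with Alexa488 anti-GST antibody and a 488 nm scan, is the highest Masliner-normalised natural-log median intensity across replicate spots of either probe orientation.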

Sequence | gcPBM binding intensity (ln)
GGAAAAAGAAATTAATGTACATGTGGATGTATGAGG [XGTACX_site5468] | 7.25
ATCTTAACTCTATGCACACATAAAAGTATATAAATA [CACACA_site2256] | 7.7
TAAAATAAATTGTGCACACATATTTATAAATATGAA [CACACA_site2331] | 9.66
AAAAAAAAAAAAAGTGCACACTTTTAATATAAATAT [CACACA_site3314] | 10.8
TTAAAAAAATATAATACACACCAAAAATATGCACAT [CACACA_site5209] | 9.27
CTTTCATATGTTTTAACACACACGCATATATTATAG [CACACA_site7033] | 7.08
TATAAATTAAAATGTGTGCACTAAATTGAAATAGAA | 10.7
CCCTATATAAATAGCTGTACATTTGAACATGTTCAG [XGTACX_site2187] | 6.97
ATATATTTTTGTAGTGTGCACGTTTATATGGTGAAA | 10.3
ATATGAAACATGAAGGTGCATAATGTGTATATTTAT | 10.8
GGACTTAAATAAAATGGTACAGAATTTATATATATT [XGTACX_site8214] | 6.83
TTATTTTTATTATAAATTATAAAATATAAATAAATA [GTGCAC_negctrl_site616] | 6.79
TGTGCACGTTCTGTGACACACATTTAAATGTGCTTA [CACACA_site176] | 10.7
CATATTTACATTAAGTGTACTTATGAATATATATAC [XGTACX_site7962] | 7.03
AATATAATATTATATAGTACATATTTCTTTTATTTT [XGTACX_site22] | 6.82
GGAAAAAATATATGCACACCCCCCAAAAAAAAAAAA [CACACA_site2222] | 9.73
GGCGTATGTGTATATACACACCCACGTATATAAATA [CACACA_site7489] | 7.08
ATAAAACGTACAATGGTGCATATAAATAATATATAT [GTGCAC_site9960] | 10.8
TTTTTATTAATAGATATAAATATATAATATGAATGT [TGCATGCA_negctrl_site309] | 7.04
AAAGGTTCACATTATATAGTTATGTAATATATATGT [CACACA_negctrl_site542] | 6.84
TATCATATATGAAGGTGTACGATTTATTATATAAAT [XGTACX_site7010] | 7.04
TACAAATATATATGCACACACATATCTGTATATGTG [CACACA_site5663] | 7.66
TTTCCTCATTTTATCATACACACTTGTTTATATGTG [CACACA_site8202] | 6.92

Sequence | gcPBM binding intensity (ln)
ATTTTATATAATACATGTACAAAAGTTTAAATTTAT [XGTACX_site6196] | 7.13
TATTTTTAACAGTGCACACATAACTTAATTATATGT [CACACA_site2194] | 10.6
TACACCCATAGACACACACACACGCATAAAAAAAAA [CACACA_site8428] | 7.55
TATCTTATAAACTCTGCACACATAATATATTAAATG [CACACA_site8587] | 9.1
ATATGCACTCATTGTGCACACGCATATTACGAAAAG [CACACA_site2637] | 11
AAGATAAATTATTATAAATCAATTGTGCCAACAATA [CACACA_negctrl_site144] | 6.69
TTCTCCTAATAGTTAGTGCACTACATAACTAAGAAA | 10.8
GCACTAAAAAAATAAACACACAGATTTATATAATAT [CACACA_site1381] | 6.83
TAAAGATGAAATATCACACATATATAAATATATAAA [CACACA_site4580] | 6.69
TACACATTATGTATCATACACACAAATAAATATATA [CACACA_site608] | 7.1
TATAATAATATTATAGTGCATATTATTTATATATAA [GTGCAC_site9820] | 8.67
ATATTTTTATTTAAATCACATCATTTTGTTTATTTG [CACACA_negctrl_site1056] | 6.95
AACAAATATATTAACACACAAACATATAAACCAATG [CACACA_site3970] | 7.19
GATATATAAACATATACACACAAAAACATATTTATA [CACACA_site6734] | 6.98
ACAAATATGAGAAATTGTACATATAATAAAATAGTA [XGTACX_site2573] | 6.93
TTTGGATAAAAAATATGTACACACATATAGATATCT [XGTACX_site5660] | 6.9
TTATAAAAAATTTTAGTGCATATATGATTTATATAT [GTGCAC_site9831] | 8.21
TTTATATAATTTTTTTGTACATATATATGAATACAT [XGTACX_site2316] | 7.11
AAAAAACGCACTCGTACACACATATTTTCTTTCTAA [CACACA_site3089] | 8.76
CGCACCCACAGACACACACACACATATATATATATA [CACACA_site2202] | 9.47
TAAAAATAATATTAATGTACATTACATATTAATATA [XGTACX_site1019] | 6.83
GGATAAGAGGCATATACACACAATTTAAAAAAATAA [CACACA_site4657] | 7.15
TTTTTTTGTTTTGTTTTTTTTTTTTTTTTTTTTTTG [CACACA_negctrl_site570] | 6.76
